# Where “and” joins values, the source holds several entries; their conditions need not be identical. Equal entries are not always repeated. Results filed as inconclusive are left out. For some of these results: Potency and affinity values are given separately. Calls of active or inactive are those of the source. Unless noted, no stated cut-off is given here; in the data, active means parasite load remaining mostly below about 12% (no sharp cut-off); inactive means mostly above about 10%.
# Tests used:
# [1] = liver-stage malaria parasite growth inhibition, primary screen, cell-based, HepG2, luciferase luminescence, HepG2 viability (AID 624349);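 further: 100% = mean of DMSO negative control wells on the same plate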; conditions: P. berghei liver stage in HepG2, luciferase luminescence, concentration not given here; parasite load remaining: stronger effect = lower value; viability: measured here: HepG2 viability without parasites
# [2] = differential killing of epithelial or mesenchymal cells, primary screen, imaging, PC-3E GFP, TEM4-18 mCherry, co-culture (AID 1345086;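 active means compounds killing one labelled cell type while sparing the other, by normalised counts and ratio limits, not self-fluorescent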;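 on all read-outs here: cells exposed to compound for 72 h before imaging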;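 on red/green cell ratio (normalised): normalised mesenchymal count divided by normalised epithelial count so high means epithelial killing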); conditions: imaging cell counts, at 1 µM; for red/green cell ratio (normalised): actives lie on both sides, counts scaled to control wells, 1 = unselective
# [3] = sensitizers of A549 cells to miR-34 induction, primary screen, imaging, A549 dox-inducible miR-34, nuclei and caspase counts (AID 1347080;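 active means compounds whose cell count with miR-34 switched on is under 0.7 times the count with it off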); conditions: A549 miR-34 inducible, Hoechst nuclei count, 48 h
# [4] = molecular target: NAD(+) hydrolase SARM1 (Homo sapiens) (UniProt Q6SZW1); assay: SARM1 TIR NADase inhibitors, cell lysate, NAD-Glo luminescence (AID 1508614;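 active means compound whose remaining NAD level is above about 45 nM, limit read from the data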); conditions: SAM-TIR HEK293T lysate NADase, at 1 µM, stronger effect = higher value
# Sequence of NAD(+) hydrolase SARM1 (Homo sapiens) (Q6SZW1 whole entry, looked up, the tested form may be a part): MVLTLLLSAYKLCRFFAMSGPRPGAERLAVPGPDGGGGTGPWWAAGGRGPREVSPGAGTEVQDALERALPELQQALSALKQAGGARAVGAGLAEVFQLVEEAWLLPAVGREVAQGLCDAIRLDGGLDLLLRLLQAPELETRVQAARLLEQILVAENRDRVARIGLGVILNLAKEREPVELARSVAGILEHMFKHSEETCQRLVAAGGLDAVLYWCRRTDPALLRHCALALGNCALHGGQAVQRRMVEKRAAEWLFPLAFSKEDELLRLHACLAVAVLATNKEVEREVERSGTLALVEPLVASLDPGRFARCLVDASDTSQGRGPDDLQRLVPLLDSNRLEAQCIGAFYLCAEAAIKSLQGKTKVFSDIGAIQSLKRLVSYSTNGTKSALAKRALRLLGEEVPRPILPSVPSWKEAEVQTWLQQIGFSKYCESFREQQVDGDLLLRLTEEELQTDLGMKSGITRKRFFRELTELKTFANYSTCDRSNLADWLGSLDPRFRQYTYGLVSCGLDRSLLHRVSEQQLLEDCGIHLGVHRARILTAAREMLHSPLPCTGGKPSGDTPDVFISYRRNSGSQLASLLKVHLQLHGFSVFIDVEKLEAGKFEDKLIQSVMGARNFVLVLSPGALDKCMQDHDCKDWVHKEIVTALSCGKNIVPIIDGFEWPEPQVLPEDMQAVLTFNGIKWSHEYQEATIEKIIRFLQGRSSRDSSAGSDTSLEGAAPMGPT
# [5] = molecular target: Mitogen-activated protein kinase 7 (Homo sapiens) (UniProt Q13164); assay: ERK5 transactivation activators in reporter cells, primary screen, cell-based, HTS (AID 1508626;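 active means luciferase signal above three times the same-plate solvent-only control wells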;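 further: luciferase driven by Gal4-ERK5 fusion binding five Gal4 sites before minimal TATA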); conditions: HeLa Gal4-ERK5 transactivation, 18 h, at 5 µM, stronger effect = higher value
# Sequence of Mitogen-activated protein kinase 7 (Homo sapiens) (Q13164 whole entry, looked up, the tested form may be a part): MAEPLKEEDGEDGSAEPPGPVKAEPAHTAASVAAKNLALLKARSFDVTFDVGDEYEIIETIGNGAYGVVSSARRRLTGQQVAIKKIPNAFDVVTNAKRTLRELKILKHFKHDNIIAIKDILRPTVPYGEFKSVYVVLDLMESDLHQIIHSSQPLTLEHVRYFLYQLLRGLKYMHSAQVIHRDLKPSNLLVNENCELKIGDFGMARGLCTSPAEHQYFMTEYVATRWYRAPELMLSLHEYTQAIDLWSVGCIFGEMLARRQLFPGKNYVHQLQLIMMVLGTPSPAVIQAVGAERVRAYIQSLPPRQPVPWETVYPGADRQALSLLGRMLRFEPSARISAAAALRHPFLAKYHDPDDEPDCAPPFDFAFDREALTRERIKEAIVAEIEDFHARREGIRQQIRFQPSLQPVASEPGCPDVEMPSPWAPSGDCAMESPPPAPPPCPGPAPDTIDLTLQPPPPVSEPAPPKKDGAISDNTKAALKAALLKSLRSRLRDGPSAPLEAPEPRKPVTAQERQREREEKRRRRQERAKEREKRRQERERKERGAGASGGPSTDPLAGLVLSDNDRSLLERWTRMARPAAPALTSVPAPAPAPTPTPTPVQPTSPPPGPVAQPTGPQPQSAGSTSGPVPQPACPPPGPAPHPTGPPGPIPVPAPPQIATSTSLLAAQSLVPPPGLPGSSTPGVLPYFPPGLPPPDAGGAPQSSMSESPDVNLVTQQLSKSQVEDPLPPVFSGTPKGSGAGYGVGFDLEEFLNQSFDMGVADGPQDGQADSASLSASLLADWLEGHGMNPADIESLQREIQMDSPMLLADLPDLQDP
# [6] = polyglutamine-triggered caspase-3 activation inhibitors, cell-based (AID 1583); conditions: polyglutamine-induced caspase-3 activation, cell assay; stronger effect = higher value;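 tested at 10 µM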
# [7] = suppressors of polyQ aggregation in yeast, 75Q-TubU reporter (AID 1593); conditions: Yeast 75Q polyglutamine aggregation reporter
# [8] = rescue of polyQ-huntingtin neuronal dysfunction in worms, whole organism, C. elegans mechanosensory neurons, N-terminal huntingtin (AID 1599); conditions: touch response, stronger effect = higher value
# [9] = inhibitors of mitochondrial cytochrome c release, biochemical, purified mitochondria (AID 1603); conditions: stronger effect = lower value;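 further: mouse liver mitochondria challenged with calcium chloride; signal normalized to the plate average as 100%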
# [10] = inhibitors of polyQ protein aggregation (AID 1604); conditions: polyglutamine-induced protein aggregation inhibition assay; stronger effect = higher value; tested at 2.5 µM
# [11] = protection against mutant huntingtin cytotoxicity, PC12 cells, LDH release (AID 1610); conditions: PC12 mutant huntingtin toxicity, final LDH at 4 uM, stronger effect = lower value
# [12] = enhancers of glutamate uptake in motor neurons, MN-1 cell line (AID 1612); conditions: MN-1 motor neuron cells, stronger effect = higher value;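 further: tested at 1 µM final; 0% = mean of DMSO vehicle wells on each plate; positive means more glutamate uptake than control and negative means less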
# [13] = reducers of polyQ inclusions in PC12 cells, cell-based, NGF-treated PC12, GFPQ80 (AID 1614); conditions: PC12 NGF-treated GFP-polyQ80 inclusion reduction;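 further: lower means fewer inclusions and 0 means no inclusions at all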
# [14] = suppressors of polyglutamine aggregation in yeast, 75Q-TubH (AID 1616); conditions: S. cerevisiae 75Q-TubH polyglutamine aggregation suppression; stronger effect = higher value
# [15] = test system: Hepatitis C virus NS3 helicase; assay: HCV NS3 helicase inhibitors, primary screen, biochemical, fluorescence polarization, LOPAC1280 library (AID 687035; in the data active means inhibition above about 37%); conditions: Purified HCV NS3 helicase, Cy5-dT15 ssDNA binding fluorescence polarization; stronger effect = higher value; concentration not given here
# [16] = Cy5 fluorescence quenching or enhancement artefacts, artefact control for HCV NS3 helicase inhibitor project, biochemical, LOPAC1280 (AID 687037; call rule not given here); conditions: Cy5-DNA-NS3h complex fluorescence interference counterscreen
# [17] = protection of motor neurons from glutamate death, cell-based, TUNEL DNA degradation staining, MNGlu (AID 1594; call rule not given here); conditions: glutamate-induced death, at 1 µM, stronger effect = higher value
# [18] = measured here: epithelial PC-3E GFP cell survival
# [19] = measured here: mesenchymal TEM4-18 mCherry cell survival
# [20] = stronger effect = lower value, cell number ratio, induced over uninduced
# [21] = measured here: relative caspase fold change +Dox/-Dox
# [22] = measured here: total cells with miR-34 induction, stronger effect = lower value
# [23] = measured here: total cells without miR-34 induction
smiles,measurement,setting,value
C[N+](C)(C)C[C@H](O)CC(=O)[O-],parasite load remaining,[1],53.1% (inactive)
same,viability,[1],99.7%
same,red/green cell ratio (normalised),[2],1.04 (inactive)
same,normalised cell number,[2]; [18],0.94
same,normalised cell number,[2]; [19],0.98
same,fold change,[3]; [20],0.867 (inactive)
same,fold change,[3]; [21],4.08
same,cell count,[3]; [22],11500
same,cell count,[3]; [23],13200
same,remaining NAD,[4],10 nM (inactive)
same,luciferase signal,[5],32 AU (inactive)
CCC1(C)OC(=O)N(C)C1=O (stereo unspecified),red/green cell ratio (normalised),[2],0.84 (inactive)
same,normalised cell number,[2]; [18],1.08
same,normalised cell number,[2]; [19],0.91
same,fold change,[3]; [20],0.92 (inactive)
same,fold change,[3]; [21],0.865
same,cell count,[3]; [22],7860
same,cell count,[3]; [23],8540
same,remaining NAD,[4],10 nM (inactive)
same,luciferase signal,[5],16 AU (inactive)
CC(C)CC1C(=O)N2CCC[C@H]2C2(O)O[C@](NC(=O)C3C=C4c5cccc6[nH]c(Br)c(c56)C[C@H]4N(C)C3)(C(C)C)C(=O)N12 (stereo partly specified),inhibition,[6],2.51%
same,score,[7],1.5
same,rescue above control,[8],6.29
same,cytochrome c release ratio,[9],4.55
same,inhibition of aggregation,[10],72.4%
same,normalised LDH release,[11],0.995
same,glutamate uptake change,[12],-22%
same,inclusion score,[13],2.5
same,aggregation suppression score,[14],1.46
same,parasite load remaining,[1],49.3% (inactive) and 20% (inactive)
same,viability,[1],70.8% and 87%
same,red/green cell ratio (normalised),[2],1.32 (inactive)
same,normalised cell number,[2]; [18],0.91
same,normalised cell number,[2]; [19],1.21
same,fold change,[3]; [20],0.852 (inactive)
same,fold change,[3]; [21],1.96
same,cell count,[3]; [22],9430
same,cell count,[3]; [23],11100
Cc1ccc(S(=O)(=O)NCl)cc1,red/green cell ratio (normalised),[2],0.85 (inactive)
same,normalised cell number,[2]; [18],0.97
same,normalised cell number,[2]; [19],0.83
same,fold change,[3]; [20],0.925 (inactive)
same,fold change,[3]; [21],0.99
same,cell count,[3]; [22],8910
same,cell count,[3]; [23],9630
same,remaining NAD,[4],10 nM (inactive)
CO/N=C(/C(=O)N[C@@H]1C(=O)N2C(C(=O)O)=C(COC(C)=O)CS[C@H]12)c1csc(N)n1,inhibition,[6],6.49%
same,score,[7],1.38
same,rescue above control,[8],2.83
same,cytochrome c release ratio,[9],1.43
same,inhibition of aggregation,[10],86.2%
same,normalised LDH release,[11],0.958
same,glutamate uptake change,[12],-17.6%
same,inclusion score,[13],2
same,aggregation suppression score,[14],1.39
same,parasite load remaining,[1],84.7% (inactive) and 61.2% (inactive)
same,viability,[1],73.5% and 100%
same,inhibition,[15],6% (inactive)
same,fluorescence ratio (interference),[16],1 (inactive)
same,red/green cell ratio (normalised),[2],1.18 (inactive)
same,normalised cell number,[2]; [18],1.15
same,normalised cell number,[2]; [19],1.35
same,fold change,[3]; [20],0.913 (inactive)
same,fold change,[3]; [21],1.26
same,cell count,[3]; [22],11200
same,cell count,[3]; [23],12300
C[C@]12C=CC(=O)C=C1CCC1C2[C@@H](O)C[C@@]2(C)C1CC[C@]2(O)C(=O)CO (stereo partly specified),inhibition,[6],12%
same,score,[7],1.21
same,protection,[17],55% (active)
same,rescue above control,[8],1.9
same,cytochrome c release ratio,[9],1.29
same,inhibition of aggregation,[10],70.5%
same,glutamate uptake change,[12],9.97%
same,inclusion score,[13],2
same,aggregation suppression score,[14],1.27
same,parasite load remaining,[1],115% (inactive) and 54.5% (inactive)
same,viability,[1],73.3% and 82.9%
same,red/green cell ratio (normalised),[2],1.37 (inactive)
same,normalised cell number,[2]; [18],1.03
same,normalised cell number,[2]; [19],1.41
same,fold change,[3]; [20],0.848 (inactive)
same,fold change,[3]; [21],2.13
same,cell count,[3]; [22],6630
same,cell count,[3]; [23],7820
Cn1nnnc1SCC1=C(C(=O)O)N2C(=O)C(NC(=O)C(O)c3ccccc3)C2SC1 (stereo unspecified),inhibition,[6],15.1%
same,score,[7],1.62
same,rescue above control,[8],-1.89
same,cytochrome c release ratio,[9],1.02
same,inhibition of aggregation,[10],39.4%
same,glutamate uptake change,[12],14.2%
same,inclusion score,[13],2
same,aggregation suppression score,[14],1.25
same,parasite load remaining,[1],39.2% (inactive)
same,viability,[1],86%
same,red/green cell ratio (normalised),[2],0.9 (inactive)
same,normalised cell number,[2]; [18],1.03
same,normalised cell number,[2]; [19],0.93
same,fold change,[3]; [20],0.886 (inactive)
same,fold change,[3]; [21],4.15
same,cell count,[3]; [22],11200
same,cell count,[3]; [23],12600
C=CCCCCCCCCC(=O)[O-].C=CCCCCCCCCC(=O)[O-].[Zn+2],parasite load remaining,[1],88.8% (inactive)
same,viability,[1],94.5%
same,red/green cell ratio (normalised),[2],1.08 (inactive)
same,normalised cell number,[2]; [18],0.98
same,normalised cell number,[2]; [19],1.05
same,fold change,[3]; [20],0.86 (inactive)
same,fold change,[3]; [21],4.55
same,cell count,[3]; [22],11700
same,cell count,[3]; [23],13600
same,remaining NAD,[4],10 nM (inactive)
same,luciferase signal,[5],48 AU (inactive)
CC1(C)O[C@@H]2CC3C4C[C@H](F)C5=CC(=O)C=CC5(C)C4C(O)CC3(C)[C@]2(C(=O)CO)O1 (stereo partly specified),inhibition,[6],7.08%
same,score,[7],1.24
same,rescue above control,[8],14.2
same,cytochrome c release ratio,[9],1.01
same,inhibition of aggregation,[10],73%
same,normalised LDH release,[11],0.689
same,glutamate uptake change,[12],41.4%
same,inclusion score,[13],2
same,aggregation suppression score,[14],0.735
same,parasite load remaining,[1],131% (inactive) and 75.5% (inactive)
same,viability,[1],60.7% and 91.7%
same,red/green cell ratio (normalised),[2],1.23 (inactive)
same,normalised cell number,[2]; [18],1.12
same,normalised cell number,[2]; [19],1.38
same,fold change,[3]; [20],0.878 (inactive)
same,fold change,[3]; [21],1.79
same,cell count,[3]; [22],7120
same,cell count,[3]; [23],8110
C=C1CC[C@H](O)C/C1=C/C=C1\CCC[C@]2(C)C([C@H](C)/C=C/[C@H](C)C(C)C)CC[C@@H]12 (stereo partly specified),inhibition,[6],1.02%
same,score,[7],0.91
same,rescue above control,[8],1.1
same,cytochrome c release ratio,[9],1.43
same,inhibition of aggregation,[10],63.2%
same,glutamate uptake change,[12],0.71%
same,inclusion score,[13],3
same,aggregation suppression score,[14],0.441
same,parasite load remaining,[1],81.3% (inactive) and 44.7% (inactive)
same,viability,[1],73.5% and 101%
same,red/green cell ratio (normalised),[2],1.11 (inactive)
same,normalised cell number,[2]; [18],1.28
same,normalised cell number,[2]; [19],1.42
same,fold change,[3]; [20],0.922 (inactive)
same,fold change,[3]; [21],2.88
same,cell count,[3]; [22],11200
same,cell count,[3]; [23],12200
NCC[C@@H](O)C(=O)N[C@@H]1C[C@H](N)[C@@H](O[C@H]2O[C@H](CN)[C@@H](O)[C@H](O)[C@H]2O)[C@H](O)[C@H]1O[C@H]1O[C@H](CO)[C@@H](O)[C@H](N)C1O (stereo partly specified),inhibition,[6],-41.9%
same,score,[7],1.11
same,rescue above control,[8],-4.05
same,cytochrome c release ratio,[9],0.95
same,inhibition of aggregation,[10],36.6%
same,glutamate uptake change,[12],9.38%
same,inclusion score,[13],2
same,aggregation suppression score,[14],1.24
same,parasite load remaining,[1],115% (inactive) and 70.5% (inactive)
same,viability,[1],74.2% and 95.8%
same,red/green cell ratio (normalised),[2],1 (inactive)
same,normalised cell number,[2]; [18],1.2
same,normalised cell number,[2]; [19],1.2
same,fold change,[3]; [20],0.885 (inactive)
same,fold change,[3]; [21],0.583
same,cell count,[3]; [22],10600
same,cell count,[3]; [23],11900
CCCC1O[C@@H]2CC3C4CCC5=CC(=O)C=CC5(C)C4[C@@H](O)CC3(C)[C@]2(C(=O)CO)O1 (stereo partly specified),inhibition,[6],18.7%
same,score,[7],1.33
same,rescue above control,[8],-3.37
same,cytochrome c release ratio,[9],1.5
same,inhibition of aggregation,[10],69.2%
same,glutamate uptake change,[12],-4.39%
same,inclusion score,[13],2
same,aggregation suppression score,[14],1.53
same,parasite load remaining,[1],34.5% (inactive) and 13.1% (inactive)
same,viability,[1],88.8%
same,red/green cell ratio (normalised),[2],1.29 (inactive)
same,normalised cell number,[2]; [18],0.99
same,normalised cell number,[2]; [19],1.27
same,fold change,[3]; [20],0.872 (inactive)
same,fold change,[3]; [21],1.29
same,cell count,[3]; [22],6800
same,cell count,[3]; [23],7800
